Test results: PubChem BioAssay
Calls of active or inactive are those of the source. Unless noted, the rule behind the calls is not given here.

How the values were obtained:
[1] = system: Wnt5a (protein binding on small-molecule microarray); experiment: small molecules binding Wnt5a protein – biophysical, small-molecule microarray, 635/667 nm fluorescence, primary screen (AID 1142); conditions: 635 nm fluorescence, higher = more signal;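 note: fluorescence read at 667 nm with signal to noise per printed feature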
[2] = ATP-based viability of Huh7 replicon cells – cell-based, CellTiter-Glo luminescence, basal, 48 h, cytotoxicity control for HCV replication inhibitor project, primary screen (AID 1143); conditions: higher = more signal, called active from +8 up or from −8 down;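 note: Huh7 hepatoma cells carrying a hepatitis C replication reporter with no stimulus; test concentration not given here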
[3] = Pseudomonas biofilm growth suppression – PAO1 strain, BacTiter-Glo luminescence, LB-PBS, primary screen (AID 1144); conditions: P. aeruginosa PAO1 biofilm, 12 h, higher = more signal
[4] = basal CRE-LacZ reporter activity in PC12 – cell-based, unstimulated, primary screen (AID 1145); conditions: no forskolin, luminescence, 4.5 h, higher = more signal, called active from +8 up or from −8 down
[5] = forskolin-driven CRE-LacZ activity in PC12 – cell-based, CRE-LacZ reporter, forskolin-stimulated, primary screen (AID 1146); conditions: luminescence, 4.5 h, higher = more signal, called active from +8 up or from −8 down;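 note: PC12 cells with 6xCRE LacZ reporter stimulated by forskolin 10 µM; beta-galactosidase reporter signal reflecting CREB driven transcription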
[6] = molecular target: Streptavidin (Streptomyces avidinii) (UniProt P22629); experiment: compounds binding control protein streptavidin – biophysical, small-molecule microarray, 635/667 nm fluorescence, artefact control for SMM compound annotation, primary screen (AID 1147); conditions: higher = more signal;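 note: signal reflects streptavidin binding to arrayed compounds as a control protein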
[7] = probe aInhba binding on compound microarray – biochemical, small-molecule microarray, 635/667 nm fluorescence, primary screen (AID 1148); conditions: higher = more signal;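 note: score merges 667nm spot fluorescence with signal-to-noise for antibody binding to printed compounds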
[8] = molecular target: Torsin-1A (Homo sapiens) (UniProt O14656); experiment: TOR1A wild-type binding on microarray – cell lysate, small-molecule microarray, lysate, 635/667 nm, primary screen (AID 1149); conditions: COS7 hTOR1A-WT lysate, 635 nm fluorescence, higher = more signal
[9] = molecular target: Torsin-1A (Homo sapiens) (UniProt O14656); experiment: torsin A mutant lysate binding on microarrays – cell lysate, small-molecule microarray, COS7 lysate, 635/667 nm fluorescence, primary screen (AID 1150); conditions: COS7 hTOR1A mutant lysate, 635 nm fluorescence, higher = more signal;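 note: score pools 667 nm emission and signal to noise measuring lysate protein binding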
[10] = system: Sonic hedgehog protein (Shh); experiment: Sonic hedgehog microarray binding compounds – biochemical, small-molecule microarray, 635/667 nm fluorescence, primary screen (AID 1151); conditions: 635 nm fluorescence, higher = more signal;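 note: Shh protein binding to compounds spotted on small-molecule microarray slides; score combines spot fluorescence intensity with signal-to-noise across triplicate slides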

Chain of Streptavidin (Streptomyces avidinii) (P22629 whole entry, looked up): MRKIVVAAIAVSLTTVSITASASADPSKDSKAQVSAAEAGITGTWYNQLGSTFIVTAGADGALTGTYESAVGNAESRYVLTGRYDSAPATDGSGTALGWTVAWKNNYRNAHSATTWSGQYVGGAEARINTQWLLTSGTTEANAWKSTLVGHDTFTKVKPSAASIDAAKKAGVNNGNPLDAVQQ
Chain of Torsin-1A (Homo sapiens) (O14656 whole entry, looked up): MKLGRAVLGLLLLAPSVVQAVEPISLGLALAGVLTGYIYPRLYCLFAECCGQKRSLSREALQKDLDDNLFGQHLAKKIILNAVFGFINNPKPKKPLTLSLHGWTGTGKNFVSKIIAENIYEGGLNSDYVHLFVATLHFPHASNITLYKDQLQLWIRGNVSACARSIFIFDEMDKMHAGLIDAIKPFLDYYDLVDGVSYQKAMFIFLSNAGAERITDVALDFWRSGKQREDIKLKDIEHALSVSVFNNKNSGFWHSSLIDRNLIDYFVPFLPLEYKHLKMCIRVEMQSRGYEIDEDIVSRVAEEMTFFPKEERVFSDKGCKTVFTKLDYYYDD

Row | Structure (SMILES) | composite z-score [1] | z-score [2] | z-score [3] | z-score [4] | z-score [5] | composite z-score [6] | composite z-score [7] | composite z-score [8] | composite z-score [9] | composite z-score [10]
1 | O=C1N(Cc2ccccc2)c2ccccc2C[C@@]12N=C(c1ccc(OCCCO)cc1)O[C@H]2c1ccccc1 | 0.378 | -3.89 (inactive) | -0.34 (inactive) | 1.87 (inactive) | -0.483 (inactive) | 0.798 | -0.0963 | -0.133 | 0.318 | 1.34
2 | COc1ccc([Si](C)(C)[C@H]2[C@H](CC(=O)N(CCO)Cc3ccccc3)O[C@@]3(C(=O)N(Cc4cccc(N5CCCCC5=O)c4)c4ccccc43)[C@@H]2C)cc1 | 0.0763 | -4.74 (inactive) | -0.937 (inactive) | 3.13 (inactive) | -1.32 (inactive) | 0.0037 | -0.0719 | 0.444 | 0.793 | 2.13
3 | Cc1ccc(S(=O)(=O)N2[C@@H](c3ccccc3)C(C(=O)O)=C[C@H]2C(C)(C)C)cc1 | 0.211 | -1.23 (inactive) | 0.137 (inactive) | 0.238 (inactive) | 0.926 (inactive) | 1.52 | 0.209 | 0.391 | 0.985 | 0.719
4 | C=CCNC(=O)[C@@H]1[C@H]2C(=O)O[C@H](c3ccccc3)[C@H](c3ccccc3)N2[C@H](c2ccc(O)cc2)[C@@]12C(=O)N(C(=O)OCCOC)c1ccc(C#CCC(C(=O)OC)C(=O)OC)cc12 | 0.259 | -3.02 (inactive) | 0.132 (inactive) | -0.438 (inactive) | 0.416 (inactive) | 0.0198 | 0.0074 | 0.586 | 1.3 | 1.37
5 | COc1ccc([Si](C)(C)[C@H]2[C@H](CC(=O)N3CCC[C@H]3CO)O[C@@]3(C(=O)N(C)c4ccccc43)[C@@H]2C)cc1 | -0.0653 | 0.191 (inactive) | -0.0357 (inactive) | 1.2 (inactive) | 1.33 (inactive) | -0.28 | 0.152 | 1.52 | 0.732 | 1.54
6 | Cc1ccc(S[C@]2(C(=O)NC(C)C)CC(=O)N(Cc3ccccc3)[C@@H]2c2ccc(CO)cc2)cc1 | -0.394 | -2.19 (inactive) | -1.55 (inactive) | -0.295 (inactive) | 0.12 (inactive) | -0.375 | -0.143 | -1.65 | -1.5 | -0.501
7 | COC(=O)C(CC#Cc1ccc2c(c1)[C@]1(C(=O)N2)[C@H](C(=O)NC[C@H](O)c2ccccc2)[C@H]2C(=O)O[C@H](c3ccccc3)[C@H](c3ccccc3)N2[C@@H]1c1ccc(O)cc1)C(=O)OC | -0.174 | -0.187 (inactive) | 1.07 (inactive) | 0.488 (inactive) | -0.517 (inactive) | -0.765 | -0.0736 | -0.93 | -0.62 | 0.21
8 | COc1ccc([Si](C)(C)[C@H]2[C@H](CC(=O)N(CCO)Cc3ccccc3)O[C@@]3(C(=O)N(Cc4ccc(N5C(=O)c6cccc7cccc5c67)cc4)c4ccccc43)[C@@H]2C)cc1 | 0.954 | -4.47 (inactive) | 0.278 (inactive) | 0.353 (inactive) | -0.429 (inactive) | 0.555 | 0.545 | -0.237 | 0.454 | 2.17
9 | COC(=O)[C@@]1(Cc2ccc(F)cc2)[C@H]2c3cc(C(=O)N4CCCC4)n(C[C@H](O)CO)c3C[C@H]2CN1C(=O)c1ccccc1 | 0.943 | 0.0849 (inactive) | 0.339 (inactive) | 0.0075 (inactive) | -0.101 (inactive) | 1.12 | 0.674 | 0.0277 | 0.332 | -0.545
10 | CC(C)[Si](C#Cc1ccccc1)(O[C@H](c1ccccc1)c1cn(Cc2ccccc2)nn1)C(C)C | -0.0899 | -2.32 (inactive) | -0.519 (inactive) | -0.635 (inactive) | -1.08 (inactive) | 0.983 | -0.222 | 0.555 | 0.841 | 0.375
11 | [N-]=[N+]=NCc1ccccc1C[C@@]1(C(N)=O)N=C(c2ccc(OCCCO)cc2)O[C@@H]1c1ccccc1N=[N+]=[N-] | 0.336 | -3.18 (inactive) | 1.33 (inactive) | 1.01 (inactive) | -0.626 (inactive) | 1.31 | -0.145 | 0.369 | 0.409 | -0.455
12 | CCCCCN1CC=CC23O[C@@H]4/C=C\CCCOC(=O)C4[C@H]2C(=O)N(CCO)[C@@H]3C1=O (stereo not given in full) | -0.243 | -2.03 (inactive) | -2.97 (inactive) | -1.98 (inactive) | -0.508 (inactive) | -0.666 | -0.183 | 0.642 | 1.58 | 0.0256
13 | CC(C)c1ccc(NN2C(C(O)C3CCCCC3)C=CC3C(=O)N(c4ccccc4)C(=O)C32)cc1 (stereo not given) | 0.283 | -0.575 (inactive) | -1.15 (inactive) | 0.0467 (inactive) | 0.337 (inactive) | 1.88 | 0.0968 | -0.147 | 0.316 | 0.771
14 | C=C(/C=C\CNS(=O)(=O)c1ccc(C)cc1)[C@H](O)[C@H]1CCCN1S(=O)(=O)c1ccccc1[N+](=O)[O-] | 0.0313 | -4.19 (inactive) | 0.227 (inactive) | 13 (active) | 0.121 (inactive) | -0.0435 | -0.0986 | 0.345 | -0.0414 | 0.17
15 | C=CCNC(=O)[C@@H]1[C@H]2C(=O)O[C@H](c3ccccc3)[C@H](c3ccccc3)N2[C@H](c2ccc(OCCO)cc2)[C@@]12C(=O)Nc1ccc(C#CC3=CCCCC3)cc12 | 0.257 | -4.25 (inactive) | -0.188 (inactive) | 0.299 (inactive) | -0.0321 (inactive) | 1.06 | 0.0502 | 0.707 | 0.531 | 1.66
16 | C[C@]1(C(=O)O)c2ccccc2C(=O)N(Cc2cc(C(F)(F)F)cc(C(F)(F)F)c2)[C@H]1c1ccc(CO)cc1 | 0.0785 | 0.104 (inactive) | -0.518 (inactive) | 0.531 (inactive) | 0.165 (inactive) | 1.41 | 0.0227 | -0.652 | -0.113 | 1.64
17 | CC(C)[Si]1(C(C)C)OCc2cc(-c3ccc(-c4ccc(Cl)c(Cl)c4)o3)nc(-c3ccc(Oc4ccccc4)cc3)c21 | -0.615 | -0.558 (inactive) | 0.457 (inactive) | 0.251 (inactive) | -0.835 (inactive) | -0.767 | -0.382 | -1.33 | -2.07 | -0.976
18 | CCCCC(=C=CC[C@H](O)c1ccccc1OCCO)CCO | -0.0677 | -0.0854 (inactive) | 0.235 (inactive) | 4.29 (inactive) | 1.37 (inactive) | -0.356 | -0.0762 | -0.309 | 0.0868 | 0.704
19 | O=C1O[C@H](c2ccccc2)[C@H](c2ccccc2)N2[C@H]1[C@@H](C(=O)O)[C@]1(C(=O)Nc3ccccc31)[C@H]2c1ccc(OCCO)cc1 | -0.0515 | 0.234 (inactive) | -0.369 (inactive) | 0.739 (inactive) | 0.727 (inactive) | 1.08 | -0.0468 | 0.658 | -0.283 | 0.98
20 | O=C1NC(=O)C2C1C=CC(C(O)c1ccc(F)cc1)N2Nc1ccc(Cl)cc1Cl (stereo not given) | -0.166 | -1.79 (inactive) | -0.762 (inactive) | 0.0535 (inactive) | -0.207 (inactive) | -0.346 | -0.0645 | -0.556 | -0.348 | -0.354
21 | CO[C@H]1O[C@H](CO)[C@@H](OC(=O)Nc2cccc(F)c2)[C@H](OC(=O)Nc2ccc3c(c2)OCO3)[C@@H]1OC(=O)Nc1ccc2c(c1)OCO2 | 0.22 | -3.26 (inactive) | 0.221 (inactive) | -0.207 (inactive) | -0.41 (inactive) | 0.438 | 0.0471 | 1.17 | 1.21 | 0.519
22 | C=C(COC)/C(=C/C[C@@H](OC(=O)c1ccncc1)c1ccccc1OCCO)c1cnc2ccccc2c1 | 1.09 | -3 (inactive) | 1.45 (inactive) | 18.2 (active) | 1.24 (inactive) | 1.93 | 0.0422 | 0.113 | 1.15 | 2.07
23 | C=C(COC)C(=O)CC[C@H](OC(C)=O)c1ccc(CO)o1 | -0.0261 | -2.28 (inactive) | -0.824 (inactive) | -0.0884 (inactive) | 0.464 (inactive) | -0.0888 | -0.101 | -0.675 | -0.337 | 1.55
24 | COc1ccc(C(O)C2C=CC3C(=O)N(c4ccccc4)C(=O)C3N2Nc2ccccc2F)c2ccccc12 (stereo not given) | 0.936 | -0.225 (inactive) | -1.21 (inactive) | 0.629 (inactive) | -0.813 (inactive) | 2.38 | 1.11 | 0.163 | 0.273 | 0.824
25 | COC(=O)C(CC#Cc1ccc2c(c1)[C@]1(C(=O)N2)[C@H](c2ccc(OCCO)cc2)N2[C@H](c3ccccc3)[C@H](c3ccccc3)OC(=O)[C@H]2[C@@H]1C(N)=O)C(=O)OC | -0.0885 | -2.24 (inactive) | -0.287 (inactive) | -0.0246 (inactive) | 0.0658 (inactive) | 1.42 | -0.0719 | 0.598 | -0.127 | -0.315
26 | COC(=O)[C@@]1(Cc2ccc(F)cc2)[C@H]2c3cc(C(=O)N4CCCC4)n(Cc4ccc(OC(F)(F)F)cc4)c3C[C@H]2CN1C(=O)c1ccccc1 | -0.0554 | -0.0066 (inactive) | -0.679 (inactive) | -0.185 (inactive) | 0.137 (inactive) | -0.203 | 0.0306 | -0.0112 | 0.395 | -1.02
27 | CN1C(=O)C2C=CC(C(O)c3cccs3)N(N(c3ccccc3)c3ccccc3)C2C1=O (stereo not given) | -0.0276 | 0.114 (inactive) | -0.176 (inactive) | 1.21 (inactive) | -0.324 (inactive) | 0.827 | 0.0422 | 1.75 | 0.0109 | -0.287
28 | COC(=O)C(CC#Cc1ccc2c(c1)[C@]1(C(=O)N2)[C@H](C(=O)N2CCCCCCC2)[C@H]2C(=O)O[C@H](c3ccccc3)[C@H](c3ccccc3)N2[C@@H]1c1ccc(OCCO)cc1)C(=O)OC | 2.02 | -0.873 (inactive) | 1.02 (inactive) | -0.581 (inactive) | -0.546 (inactive) | 4.12 | 1.97 | 3.57 | 3.65 | 2.05
29 | CC(C)C[C@@H]1NC(=O)[C@@H]2C[C@H](C(=O)NCCCCCCNC(=O)CS)[C@H](c3ccc(O)cc3)N2C1=O | 0.841 | -1.88 (inactive) | -0.00979 (inactive) | -0.268 (inactive) | -0.439 (inactive) | 0.813 | -0.0933 | 0.887 | 1.21 | 2.21
